Bioassay records (PubChem)
G9a inh: G9a (human) methyltransferase inhibition. Q96KQ7. Potency, µM (top dose mostly 102 µM), for the others: top-dose activity, negative = inhibition, actives largely listed as inhibitors. 350,000 tested, 8.8% active. AID 504332. G9a H3K9 monomethylation, AlphaScreen, 2 h; note: % is set by controls: 0 for no effect and ±100 for the full control effect; nearly all actives have a fitted effect of over 75% in size
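Readings reflect AlphaScreen signal from monomethyl-H3K9 antibody detection. HMT at 20 nM; substrate b-H3K9 500 nM; cofactor SAM 20 uM; 2 h RT reaction; compounds tested as titrations in qHTS with 15 min preincubation.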
Sfp PPTase inh: Sfp phosphopantetheinyl transferase inhibition; Q9F4F7; Biochemical Sfp PPTase activity, qHTS; Potency, µM, inactives show largest response in the series, negative = inhibition, usual class: inhibitors; 310,000 tested, 3.5% active; AID 1490;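 note: the enzyme is Sfp with the accession as filed and its product quenches rhodamine fluorescence; 0% = enzyme reaction without inhibitor and -100% = no enzyme wells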
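After 15 min at room temperature with compound, 15 nM Sfp received 5 uM rhodamine-CoA plus 12.5 uM BHQ-2-ybbR (50 mM Hepes pH 7.6, 10 mM MgCl2). Rate came from the fluorescence difference over 30 min, ex 525/em 598 nm.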
HP1b binding inh: blocks HP1-beta chromodomain binding to methylated histone tails. P83916. AID 540317. Potency, µM (doses to about 114 µM), without a hit: at the highest dose activity change, negative = inhibition, most hits filed as inhibitors. AlphaScreen HP1-beta / biotin-H3K9me3 peptide binding. 390,000 tested, 0.56% active; note: nearly all actives have a fitted effect of over 70% in size
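HP1-beta protein (50 nM final) preincubated 30 min at room temperature with biotinylated H3(1-18)K9me3 peptide (50 nM) in PBS pH 7.4, 0.01% Tween-20, then compound added for 30 min. AlphaScreen streptavidin donor/nickel chelate acceptor beads (10 ug/mL final), 30 min dark, luminescence read.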
PLK1 PBD inh: inhibitors of human PLK1 polo-box domain binding | P53350 | 360,000 tested, 2.8% active | Potency, µM, for the others: max response, negative = inhibition, hits mostly inhibitors | Plk1 PBD binding of FITC phosphopeptide, fluorescence polarization; note: series mostly up to about 57 µM; % is set by controls: 0 for no effect and ±100 for the full control effect; nearly all actives have a fitted effect of over 65% in size
JMJD2A Tudor: JMJD2A Tudor domain (human) inhibition | O75164 | AlphaScreen JMJD2A-Tudor / H3K4me3 peptide binding | Potency, µM (doses to about 114 µM), inactives show at the top dose activity change, negative = inhibition, most hits filed as inhibitors | 390,000 tested, 4.4% active | AID 504339; note: % is set by controls: 0 for no effect and ±100 for the full control effect; nearly all actives have a fitted effect of over 50% in size
BAZ2B inh: inhibitors of human BAZ2B bromodomain; 360,000 tested, 4.4% active; AID 504333; Potency, µM (top dose mostly 114 µM), without a hit: top-dose activity change, negative = inhibition, actives largely listed as inhibitors; AlphaScreen BAZ2B-H3K14Ac peptide displacement; Q9UIF8; note: % is set by controls: 0 for no effect and ±100 for the full control effect; nearly all actives have a fitted effect of over 60% in size
Target sequence (Q9UIF8 whole entry, looked up): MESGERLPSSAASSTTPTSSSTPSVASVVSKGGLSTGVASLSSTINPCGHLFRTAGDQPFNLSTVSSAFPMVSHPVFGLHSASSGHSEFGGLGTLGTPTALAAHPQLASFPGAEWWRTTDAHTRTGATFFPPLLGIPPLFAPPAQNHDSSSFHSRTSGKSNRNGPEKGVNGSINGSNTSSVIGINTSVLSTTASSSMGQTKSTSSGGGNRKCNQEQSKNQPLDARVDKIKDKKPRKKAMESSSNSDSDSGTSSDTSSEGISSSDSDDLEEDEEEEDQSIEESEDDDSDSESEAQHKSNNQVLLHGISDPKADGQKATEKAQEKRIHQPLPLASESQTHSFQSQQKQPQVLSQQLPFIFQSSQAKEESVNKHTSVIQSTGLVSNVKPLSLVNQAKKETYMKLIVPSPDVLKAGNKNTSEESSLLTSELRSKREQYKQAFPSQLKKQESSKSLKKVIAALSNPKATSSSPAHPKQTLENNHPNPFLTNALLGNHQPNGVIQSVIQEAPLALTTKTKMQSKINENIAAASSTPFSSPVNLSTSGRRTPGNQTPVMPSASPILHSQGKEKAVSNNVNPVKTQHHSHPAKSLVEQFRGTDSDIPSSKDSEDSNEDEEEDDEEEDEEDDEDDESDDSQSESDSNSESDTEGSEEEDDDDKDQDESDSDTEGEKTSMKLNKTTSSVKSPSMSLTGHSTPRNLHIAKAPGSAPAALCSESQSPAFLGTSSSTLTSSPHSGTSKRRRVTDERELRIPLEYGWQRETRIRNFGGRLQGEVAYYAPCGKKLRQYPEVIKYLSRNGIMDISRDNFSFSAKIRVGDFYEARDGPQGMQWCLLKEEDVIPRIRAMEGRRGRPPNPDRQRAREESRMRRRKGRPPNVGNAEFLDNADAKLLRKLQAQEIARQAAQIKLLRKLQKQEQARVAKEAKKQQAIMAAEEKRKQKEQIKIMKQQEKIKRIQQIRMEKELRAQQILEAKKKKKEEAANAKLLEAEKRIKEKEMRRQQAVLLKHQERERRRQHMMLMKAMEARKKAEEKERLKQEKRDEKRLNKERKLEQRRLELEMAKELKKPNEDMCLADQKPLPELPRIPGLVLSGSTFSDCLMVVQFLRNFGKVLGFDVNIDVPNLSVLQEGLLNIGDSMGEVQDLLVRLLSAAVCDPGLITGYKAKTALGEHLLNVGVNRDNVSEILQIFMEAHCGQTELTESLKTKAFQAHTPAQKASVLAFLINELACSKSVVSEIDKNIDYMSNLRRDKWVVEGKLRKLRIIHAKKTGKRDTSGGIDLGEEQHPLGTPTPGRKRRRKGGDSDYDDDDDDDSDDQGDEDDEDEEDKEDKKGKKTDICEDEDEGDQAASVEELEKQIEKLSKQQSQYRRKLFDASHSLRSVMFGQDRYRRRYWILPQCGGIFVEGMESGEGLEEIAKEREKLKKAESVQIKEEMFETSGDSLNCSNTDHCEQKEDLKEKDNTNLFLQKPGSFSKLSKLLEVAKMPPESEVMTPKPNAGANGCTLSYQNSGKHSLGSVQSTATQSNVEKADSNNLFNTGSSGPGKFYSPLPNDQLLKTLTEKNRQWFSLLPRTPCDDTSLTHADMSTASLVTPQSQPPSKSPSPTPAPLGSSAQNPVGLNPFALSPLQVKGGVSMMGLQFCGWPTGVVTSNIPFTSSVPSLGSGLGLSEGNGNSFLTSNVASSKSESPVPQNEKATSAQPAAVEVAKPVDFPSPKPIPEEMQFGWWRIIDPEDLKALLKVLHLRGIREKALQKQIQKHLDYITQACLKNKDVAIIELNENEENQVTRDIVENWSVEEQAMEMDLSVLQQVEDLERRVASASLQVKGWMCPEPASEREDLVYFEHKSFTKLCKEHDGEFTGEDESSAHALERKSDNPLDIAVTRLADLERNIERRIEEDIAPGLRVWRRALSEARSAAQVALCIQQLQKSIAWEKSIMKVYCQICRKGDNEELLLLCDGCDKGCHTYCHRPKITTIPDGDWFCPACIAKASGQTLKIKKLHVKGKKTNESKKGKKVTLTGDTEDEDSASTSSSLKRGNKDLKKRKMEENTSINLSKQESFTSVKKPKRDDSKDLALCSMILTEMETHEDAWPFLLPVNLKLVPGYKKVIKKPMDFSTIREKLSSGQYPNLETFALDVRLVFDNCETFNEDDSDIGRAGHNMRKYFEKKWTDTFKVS
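Inhibition is scored as reduced AlphaScreen emission. The BAZ2B/b-H3(5-23)K14Ac complex (50 nM each) in PBS pH 7.4, 0.01% Tween-20 meets compound (up to 110 uM) for 30 min at RT before bead addition.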
Active calls of the source: *; [ ] = remark or other dose. Most compounds without a hit are left out; they make up all but 12% or so of the library. Calls come from the whole dose curve; as a rule, active = well fitted curve in the direction sought with a large enough effect; inconclusive = small, poorly fitted or top-dose-only effect, or another doubt; inactive = no such curve, though single readings can be large; an effect the other way counts as inactive or inconclusive. Potency is the fitted concentration of half-maximal effect.

Results for Cc1cc(C(=O)OCC(=O)NCCc2ccccc2)c2ccccc2n1 ?
G9a inh: 19%[59 µM]; HP1b binding inh: 21%; PLK1 PBD inh: -13%; JMJD2A Tudor: -18%; BAZ2B inh: -2%

What do the screens show for `Cc1ccc(/C=N/NC(=O)c2ccncc2)o1`?
G9a inh: -17%[59 µM]; Sfp PPTase inh: -19%; HP1b binding inh: 12%; PLK1 PBD inh: 0%; JMJD2A Tudor: inconclusive; BAZ2B inh: inconclusive

Results for CCc1cccc(C)c1NC(=O)C1C2CCC(O2)C1C(=O)O (stereo not given) ?
G9a inh: 23%[59 µM]; Sfp PPTase inh: 19%; HP1b binding inh: 23%; PLK1 PBD inh: 4%; JMJD2A Tudor: -1%; BAZ2B inh: 0%

What do the screens show for `COc1ccc(N2CCN(C(=O)CSc3ncccc3-c3nc4ccccc4[nH]3)CC2)cc1`?
G9a inh: 25µM*; Sfp PPTase inh: 1%; HP1b binding inh: -15%; PLK1 PBD inh: -16%; JMJD2A Tudor: inconclusive; BAZ2B inh: inconclusive

What do the screens show for `Cc1snc(SCC(=O)c2ccc(F)cc2)c1C#N`?
G9a inh: 0%; Sfp PPTase inh: 4%; HP1b binding inh: 58%; PLK1 PBD inh: -9%; JMJD2A Tudor: 6%[11.4 µM]; BAZ2B inh: 25%

How did COc1cccc(CN2CCNC(=O)C2CC(=O)NC2CCCCC2)c1OC (stereo not given) do in these assays?
G9a inh: 35µM*; Sfp PPTase inh: 12%; HP1b binding inh: 44%; PLK1 PBD inh: -8%; JMJD2A Tudor: -6%; BAZ2B inh: -14%

How did CCc1ccc(NC(=O)C(CC)Sc2nc3cc4c(cc3c(=O)n2Cc2ccco2)OCO4)cc1 (stereo not given) do in these assays?
G9a inh: -12%; Sfp PPTase inh: 45µM*; HP1b binding inh: 5%; PLK1 PBD inh: -13%; JMJD2A Tudor: -25%; BAZ2B inh: 4%

Results for COc1cccc(N2C(C(C)=O)=NN(c3ccccc3)C2c2ccc(N3CCOCC3)cc2)c1 (stereo not given) ?
G9a inh: 45%[59 µM]; Sfp PPTase inh: -10%; HP1b binding inh: 72%; PLK1 PBD inh: -16%; JMJD2A Tudor: -14%[57.1 µM]; BAZ2B inh: 8%

Results for C=CC[n+]1c(C)csc1Nc1cccc(Br)c1 ?
G9a inh: 32µM*; Sfp PPTase inh: -16%; HP1b binding inh: inconclusive; PLK1 PBD inh: 2%; JMJD2A Tudor: inconclusive

How did O=C(Nc1cccc(N2C(=O)C3CCCCC3C2=O)c1)c1ccccc1 (stereo not given) do in these assays?
G9a inh: 11%; Sfp PPTase inh: 17%; HP1b binding inh: 38%; PLK1 PBD inh: -5%; JMJD2A Tudor: -6%; BAZ2B inh: -1%

What do the screens show for `CC(C)c1cnc2c(c1SCC(=O)Nc1ccccc1C(F)(F)F)c(=O)n(C)c(=O)n2C`?
G9a inh: 6%[59 µM]; HP1b binding inh: 25%[57 µM]; JMJD2A Tudor: 7%; BAZ2B inh: 11%

What do the screens show for `COc1ccccc1COCC(O)CNCCc1ccc(C(F)(F)F)cc1` (stereo not given)?
G9a inh: 4µM*; Sfp PPTase inh: inconclusive; HP1b binding inh: -22%; PLK1 PBD inh: -3%; JMJD2A Tudor: 79µM*; BAZ2B inh: 25µM*

What do the screens show for `COc1ccccc1CNC(=O)Nc1nc(C(N)Cc2ccc(Cl)cc2)cs1` (stereo not given)?
PLK1 PBD inh: 3%

What do the screens show for `O=C1C2C(C(=O)N1/N=C/c1cc([N+](=O)[O-])ccc1O)C1C=CC2C12CC2` (stereo not given)?
G9a inh: 5%; Sfp PPTase inh: 1%; HP1b binding inh: 20%; PLK1 PBD inh: -6%; JMJD2A Tudor: -13%; BAZ2B inh: 3%

What do the screens show for `OC(COCc1cccs1)CN1CCCCCC1` (stereo not given)?
G9a inh: inconclusive; Sfp PPTase inh: -8%; HP1b binding inh: 14%; PLK1 PBD inh: -13%; JMJD2A Tudor: inconclusive; BAZ2B inh: -9%

What do the screens show for `O=c1c2ccccc2nnn1CSc1nnc(-c2cccnc2)n1-c1ccccc1F`?
G9a inh: 50µM*; Sfp PPTase inh: 14%; HP1b binding inh: 7%; PLK1 PBD inh: -4%; JMJD2A Tudor: -16%; BAZ2B inh: 0%

Results for Cc1noc(C)c1C(=O)OCC(=O)Nc1ccc(C(N)=O)cc1 ?
G9a inh: -5%; Sfp PPTase inh: 19%; HP1b binding inh: 14%; PLK1 PBD inh: -4%; JMJD2A Tudor: -16%; BAZ2B inh: -2%

Results for O=C(Nc1ccc(N2CCOCC2)cc1)c1cc(F)c(F)cc1Cl ?
G9a inh: -4%[59 µM]; Sfp PPTase inh: 17%; HP1b binding inh: 17%; PLK1 PBD inh: -5%; JMJD2A Tudor: -20%; BAZ2B inh: 0%

Results for O=c1c(O)c(-c2cccc(O)c2)oc2ccccc12 ?
Sfp PPTase inh: 45µM*

Results for Cc1ccc(-n2c(CCC(=O)O)ccc2-c2cccs2)cc1C ?
G9a inh: inconclusive; Sfp PPTase inh: 45µM*; HP1b binding inh: -3%; PLK1 PBD inh: -20%; JMJD2A Tudor: inconclusive; BAZ2B inh: inconclusive

How did Cc1cc(C)nc(NC(=O)CSc2nn(-c3ccccc3)c(=S)s2)n1 do in these assays?
G9a inh: inconclusive; Sfp PPTase inh: -6%; HP1b binding inh: 12%; PLK1 PBD inh: -17%; JMJD2A Tudor: inconclusive; BAZ2B inh: 79µM*

How did O=C(c1csnn1)N1CCC2(CCN(Cc3ccccc3)CC2)CC1 do in these assays?
G9a inh: -7%[12.7 µM]; Sfp PPTase inh: -27%

How did CCCS(=O)(=O)N1CCN(CC2CC=CCC2)CC1 (stereo not given) do in these assays?
G9a inh: 7.1µM*; Sfp PPTase inh: -23%; HP1b binding inh: -55%; PLK1 PBD inh: -7%; JMJD2A Tudor: 0.89µM*; BAZ2B inh: 56µM*

How did CCOc1cc(S(=O)(=O)NCCc2c(C)[nH]c3ccc(C)cc23)ccc1Br do in these assays?
G9a inh: inconclusive; HP1b binding inh: -3%; JMJD2A Tudor: inconclusive; BAZ2B inh: inconclusive

How did c1ccc(-c2nn[nH]n2)nc1 do in these assays?
Sfp PPTase inh: 56µM*; HP1b binding inh: 27%; PLK1 PBD inh: 0%; JMJD2A Tudor: 7.1µM*; BAZ2B inh: 5.6µM*
